# Cycloheximide cs = Cycloheximide Counterscreen for Small Molecule Inhibitors of Shiga Toxin; cell reporter, cycloheximide protein synthesis inhibition counterscreen; max response, %; hit rate 12% among 300,000; AID 2314, 2010; in the data active = max response mostly above about 13%, no sharp cut-off; inactive = mostly below about 14%; note: read at 38.3 µM for the half of the compounds with a filed dose; 0% is about no effect
# Pf growth 96h = Primary qHTS for delayed death inhibitors of the malarial parasite plastid, 96 hour incubation. P. falciparum luciferase reporter growth, 96 h. Potency, µM (top dose mostly 28.7 µM), for the others: at the highest dose activity change, negative = inhibition, most hits filed as inhibitors. hit rate 6.9% among 320,000. AID 504834, 2011; note: potency is the fitted concentration of half-maximal effect; % is set by controls: 0 for no effect and ±100 for the full control effect
#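 Luminescence readout: decreased luciferase signal marks inhibited growth of reporter-expressing P. falciparum in infected red cells (2% hematocrit, 0.05% parasitemia final), exposed to compound two generations (96 h, 37 C, 5% CO2).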
# Shiga inhibitor = A qHTS for Small Molecule Inhibitors of Shiga Toxin | Vero cells, Shiga toxin protein synthesis inhibition reporter | inhibition, % at 38.7 µM | hit rate 9.2% among 290,000 | AID 2315, 2010; in the data active = inhibition mostly above about 28%, no sharp cut-off; inactive = mostly below about 43%; note: 0% is about no effect
# Pf growth 48h = Primary qHTS for delayed death inhibitors of the malarial parasite plastid, 48 hour incubation | P. falciparum luciferase growth in erythrocytes, 48 h | Potency, µM (series often up to 28.7 µM), for the others: at the top dose activity change, negative = inhibition, hits mostly inhibitors | hit rate 5.9% among 310,000 | AID 504832, 2011; note: potency is the fitted concentration of half-maximal effect; % is set by controls: 0 for no effect and ±100 for the full control effect
#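 Parasite viability was followed by luminescence of a genomically integrated firefly luciferase. Cultures held 0.1% parasitemia at 2% hematocrit (final), incubated under 5% CO2 at 37 C.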
# HCV inh = qHTS Assay for Inhibitors of Hepatitis C Virus (HCV) | Huh7.5.1 HCVcc-Cre infection, luciferase reporter, 44 h | Potency, µM (top dose mostly 41.8 µM), for the others: top-dose activity change, negative = inhibition, actives largely listed as inhibitors | hit rate 3.4% among 340,000 | AID 651820, 2012; note: potency is the fitted concentration of half-maximal effect; % is set by controls: 0 for no effect and ±100 for the full control effect
#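 After 44 h co-culture of compound, cells and HCVcc-Cre (~0.5 moi), substrate is added for 15 min at room temperature and luciferase measured over 15 sec. Cells were seeded at 1,000/well and pre-cultured 4 h.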
# HCMV antiviral = qHTS Assay for inhibitors of the human cytomegalovirus (HCMV). activity change, negative = inhibition, % at 57.5 µM. hit rate 4.5% among 410,000. HFF cells, HCMV-luciferase reporter, 72 h; stronger effect = lower value; in the data active = activity change below about -60%; inconclusive = no clear call, values can overlap the other calls; inactive = above about -39%; note: % is set by controls: 0 for no effect and ±100 for the full control effect
#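 Screen run at 2 compound doses on HFFs infected with reporter HCMV, MOI 1 PFU/cell. Luciferase activity from cell lysates at 72 h post infection gave inhibition relative to buffer-only and Salinomycin wells.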
# Active calls of the source: *; i = inactive; ? = inconclusive; . = no result shown; + = active, no number; [ ] = remark or other dose. Only some compounds are listed: those with a hit (about 21% of all), similar ones and a draw of the others. Unless noted, calls come from the whole dose curve; as a rule, active = well fitted inhibition curve with a large enough effect; inconclusive = small, poorly fitted or top-dose-only effect, or another doubt; inactive = no such curve, though single readings can be large or run the other way.
SMILES,Cycloheximide cs,Pf growth 96h,Shiga inhibitor,Pf growth 48h,HCV inh,HCMV antiviral
Cn1cc(Cl)c(C(=O)OCC(=O)Nc2cccc(Cl)c2)n1,-6,11%,3,1%,-1%,-8
N#Cc1ccccc1CSc1nc2ccsc2c(=O)n1Cc1ccccn1,18*,?,-3,25%,?,53
O=C(N/N=C/c1cn(-c2cccs2)nc1-c1ccccc1)c1ccccc1Br,25*,?,55,11%,7.1µM*,38
CC(C)(C)[C@@H]1C=C(C(=O)Nc2ccccc2)O[C@H](OCc2ccc(CO)cc2)C1,26*,8.3µM*,50,?,-27%,8
CCN1CCN(Cc2ccccc2NC(=O)Nc2ccc(C)cc2)CC1,24*,84%,36*,59%,16%,57
CCOc1ccccc1NC(=O)COC(=O)c1ccc2ccccc2n1,.,97%,.,17%,5%,22
CNC(=O)/C(C#N)=C\c1ccc(CNS(=O)(=O)c2ccc(Cl)cc2)o1,1,?,-5,13%,17%,-22
Cc1ccc(S(=O)(=O)NCCc2cn3c(C)csc3n2)cc1,.,.,.,.,.,-15
CSCCOC(=O)c1[nH]c2c(c1C)C(=O)CC(c1ccco1)C2 (stereo not given),-3,3.7µM*,-5,?,?,?
Cc1ccccc1S(=O)(=O)N1C[C@H]2[C@H]3C(=O)N(C4CCCCC4)C(=O)[C@H]3CC(=O)[C@H]2[C@@H]1c1ccc(Cl)cc1,.,.,.,.,.,5
CSc1nc2c(c(=O)[nH]c(=O)n2C)n1Cc1ccccc1Cl,4,5.2µM*,-9,-13%,-12%,-3
O=C(Nc1ccc(OC(F)(F)F)cc1)c1ccc2nccnc2c1,27*,18%,79*,20%[5.75 µM],?,?
O=C(Cc1ccccc1)NCCSC1CCCCC1,31*,27%,58*,9%,17%,-13
COc1cc(NC(=O)c2ccc(OCc3c(C)noc3C)c(OC)c2)cc(OC)c1,.,.,.,.,?,-3
O=C(Nc1cccc2ccccc12)NC1Cc2ccccc2C1,4,?,23,32%,-4%,-4
FC(F)(F)c1cc(Nc2ccccc2)nc(-c2ccccn2)n1,2,?,-7,2.9µM*,?,.
CN(C)/C=N/C(=S)Nc1ccccc1,19*,30%,88,28%,10%,40
Cn1ncc([N+](=O)[O-])c1C(=O)Nc1ccn(Cc2ccccc2F)n1,-3,36%,-9,?,.,-62*
O=C(NC12CC3CC(CC(C3)C1)C2)c1ccc(-c2cccc(Cl)c2)o1,35*,?,83*,3%,?,-63*
CC(OC(=O)c1ccccc1C(=O)N(C)c1ccccc1)C(=O)Nc1ccccc1[N+](=O)[O-] (stereo not given),.,?,.,?,-4%,-11
O=C(Cc1ccccc1Cl)Nc1cccc(S(=O)(=O)N2CCCCCC2)c1,.,?,.,?,?,-19
COc1cc(C=O)c(Br)cc1OCc1ccc(C)cc1,47*,129%,87*,58%,-21%,6
CC1CCN(S(=O)(=O)N2CCC(C(=O)NCc3ccccc3Cl)CC2)CC1,.,.,.,.,.,-6
Nc1c(N(CCC2=CCCCC2)C(=O)COc2ccc(F)cc2)c(=O)[nH]c(=O)n1Cc1ccccc1,.,?,.,?,13µM*,.
OCC(O)C(O)C(O)C(O)CO (stereo not given),-5,-2%,12,-19%,.,.
SMILES,Cycloheximide cs,Pf growth 96h,Shiga inhibitor,Pf growth 48h,HCV inh,HCMV antiviral
Oc1ccc(-c2n[nH]c(=S)n2-c2ccc3c(c2)OCCO3)c(O)c1,17*,0.066µM*,35*,0.41µM*,-25%,-101*
Cc1cc(=O)oc2c3c(cc(OCC(=O)NCc4ccccc4)c12)OC(C)(C)CC3,-3,12µM*,-4,?,5.6µM*,57
CCOC(=O)/C(C#N)=c1/s/c(=C2\C=Cc3ccccc3N2CC)c(=O)n1CC,-2,?,-20,-5%,21%,13
CCN(C(=O)c1cn(CC(C)C)c(=O)c2cc(OC)c(OC)cc12)c1cc(OC)ccc1OC,.,.,.,.,.,-28
FC(F)(F)c1cc(NC2CCCCC2)ccn1,13,?,-5,-18%,-12%,3
COC(=O)C1CCN(C(=O)/C=C/c2ccc3c(c2)OCO3)CC1,15*,?,.,187%,20%,56
CCN(CC)c1ccc2cc(C=O)c(=O)oc2c1,24*,3%,41,17%,-16%,-26
CC1=C(C(=O)N(C)C)CC(CC(=O)NCCCN(C)C)C(=O)N1Cc1ccc(F)cc1 (stereo not given),.,.,.,.,.,7
CC1CCn2c(nc3cc(C(=O)NCc4ccc(OC(C)C)cc4)ccc32)C1 (stereo not given),.,.,.,.,.,19
Cc1ccc(S(=O)(=O)N2CCN(C(=O)COC(=O)CCOc3ccc(C(C)(C)C)cc3)CC2)cc1,.,1%,.,-26%,?,-35
Cc1nn(Cc2cccc(C(=O)Nc3ccn(Cc4ccccc4F)n3)c2)c(C)c1[N+](=O)[O-],-2,.,-27,-9%,16%,26
COC(=O)c1c(NC(=O)c2cccnc2)sc(C)c1C,-3,-79%,-7,.,10µM*,.
O=C(CSc1nccn1Cc1ccco1)Nc1ccc(OC(F)(F)F)cc1,.,.,.,.,.,62
Cc1nc(Nc2nc(-c3ccccc3)cc(=O)[nH]2)nc2ccccc12,.,.,.,.,8.9µM*,52
Cc1oc2ccc(OCC(N)=O)cc2c1C(=O)OC(C)C,1,?,-3,9%,?,-28
CCOC(=O)C1(CCCc2ccccc2)CCN(S(C)(=O)=O)CC1,3,?,16,322%,1%,9
CCc1ccc(N2CC(C(=O)Nc3cc(C)on3)CC2=O)cc1 (stereo not given),1,19%,5,0%,15%,32

# High-throughput results (PubChem)
